The whole screen tested about 48,000 compounds, of which about 13,000 (27%) showed an effect of 50% or more. The list shows a part of the results.
test system: Wolbachia pipientis; assay: Anti-Wolbachia Cell-Based Screen; assay type: functional; design: scale not given: in the data most compounds retested in dose-response had high values; conditions: 5 µM

In order of rising “Percent Effect” value:
1. Cc1cc(N(C)CC2COc3ccccc3O2)nc(C)n1 (centres undefined)  -50.37%
2. Cc1cc(C(=O)OCC2CCCN2C(N)=O)c(C)o1 (centres undefined)  -25.43%
3. COc1ccccc1C(C)N1CCN(S(C)(=O)=O)CC1 (centres undefined)  -21.28%
4. COc1ncccc1C1CC(=O)NCc2nc3sccn3c21 (centres undefined)  -19.07%
5. CN1CCC(N2CC[C@@H]3[C@@H](CCC(=O)N3CCC3=CCCCC3)C2)CC1  -18.13%
6. O=C1C(N2CCN(c3ccccc3Cl)CC2)CCN1C1CCOCC1 (centres undefined)  -17.41%
7. CC(C)c1n[nH]c(C(=O)Nc2ccncc2)c1Br  -16.38%
8. CNC(=O)COc1c(C(C)=O)ccc(Cl)c1Cl  -15.04%
9. CC(C)c1n[nH]c(C(=O)Nc2ccnn2C(C)C)c1Br  -14.02%
10. N#Cc1ccc(S(=O)(=O)N2CC(CC(=O)O)c3ccccc32)cc1 (centres undefined)  -12.53%
11. CC(NC(=O)N1CCS(=O)(=O)CC1)c1ccc(F)cc1Cl (centres undefined)  -12.17%
12. CN1CCN(Cc2cnc3n2CCN(C(=O)c2ccnnc2)C3)CC1  -11.55%
13. CC(=O)c1ccc(Cl)c(Cl)c1OCC(=O)NCC(F)(F)F  -11.44%
14. CCSc1ncc(CN(Cc2cnn(C)c2)CC(C)C)cn1  -10.44%
15. COc1cc(F)c(S(=O)(=O)N2CCN(C)Cc3ccccc32)cc1OC  -10.31%
16. O=C(Cc1cccnc1)NC1COc2ccccc2C1=O (centres undefined)  -10.11%
17. CC(=O)c1ccc(Cl)c(Cl)c1OCC(=O)NC(C)C  -9.893%
18. COc1ccncc1NC(=O)c1[nH]nc(C(C)C)c1Br  -9.572%
19. NC(=O)C1=NC2=NS(=O)(=O)c3ccccc3N2N1Cc1ccccc1Cl  -9.423%
20. Cc1nnc(CN2CCOC(c3ccc(Cl)cc3)C2)o1 (centres undefined)  -9.345%
21. CN(C)Cc1cc(=O)n2c(n1)CN(C(=O)Cc1ccsc1)CCC2.O=C(O)C(F)(F)F  -8.762%
22. COCC(=O)N1CCc2[nH]nc(-c3ccc4c(c3)OCO4)c2C1  -8.415%
23. Cc1noc(CNc2ccccc2CC(=O)N(C)C)n1  -7.553%
24. CCCn1nc(C)c(CNC(=O)C2COc3c(cccc3OC)C2)c1C (centres undefined)  -7.419%
25. CC(C)c1n[nH]c(C(=O)Nc2cc[nH]n2)c1Br  -7.047%
26. CS(=O)(=O)N1CCN(CC(O)COc2ccc(F)cc2)CC1 (centres undefined)  -6.942%
27. COc1cc(CCC(=O)NC2CC2)ccc1OCC(F)(F)F  -6.568%
28. O=C(Cc1cc(-c2ccc3c(c2)OCO3)on1)NC1CCCC1  -5.202%
29. CCNC(=O)N1C[C@@H](NC(C)=O)[C@H](c2ccc(C)o2)C1  -5.007%
30. O=C(Cc1ccsc1)N1CCn2cc(CN3CCCC3)nc2C1  -4.915%
31. CC(=O)NCC(=O)N1CCn2cc(CN(C)Cc3ccco3)nc2C1.O=C(O)C(F)(F)F  -4.865%
32. CCNC(=O)N1CCC2(CC1)CCn1c(-c3cccc(OC)c3)cnc12  -4.783%
33. Cc1ccc(OCC(=O)NC2CC2)nc1  -4.219%
34. Cc1ncsc1CCN1CCC(N(C)Cc2ncc(C(C)C)o2)C1 (centres undefined)  -3.966%
35. CSCc1noc(CNC(=O)c2cc(C)c(C)[nH]c2=O)n1  -3.67%
36. CN1CCOCC2(CCCN(C(=O)c3cn(C)cn3)C2)C1.O=C(O)C(F)(F)F (centres undefined)  -3.228%
37. O=c1[nH]c2nc(NCC3CCCO3)ncc2c(=O)n1-c1ccc(F)cc1 (centres undefined)  -3.035%
38. CC(NCc1ccc(OCC(N)=O)cc1)c1ccc(Cl)cc1Cl.Cl (centres undefined)  -2.997%
39. O=S(=O)(NCCN1CCOCC1)c1cncc(Cl)c1  -2.689%
40. COCc1cc(NCc2cccnc2Oc2ccc(C)nc2)ncn1  -2.689%
41. O=C(COc1ccc(Br)cc1F)Nc1cn[nH]c1  -2.369%
42. CC(C)(C)NC(=O)NC(=O)COc1nc(C(C)(C)C)no1  -2.31%
43. O=C(NC[C@H]1OC[C@@H](NCc2ccccc2F)[C@@H]1O)c1ccc(F)cc1  -2.288%
44. CN(Cc1csc(-c2cccs2)n1)C(=O)CCn1ccccc1=O  -2.021%
45. O=C(NCc1ccccc1)N1CCn2c(Cn3cccn3)cnc2C1  -1.854%
46. O=C(CCNCc1cccc2c1OCCCO2)NC1CCCC1  -1.594%
47. CC(C)N(C)Cc1cn2c(n1)CN(C(=O)Cc1ccsc1)CC2.O=C(O)C(F)(F)F  -0.9088%
48. CCc1noc(CNc2cc3c(cc2Cl)OCCCO3)n1  -0.8134%
49. CSCCC1c2nc[nH]c2CCN1Cc1cncn1C (centres undefined)  -0.6967%
50. N#CCc1ccc(OCC(=O)N2CCCC(n3cccn3)C2)cc1 (centres undefined)  -0.2298%
51. Cc1cccc2ncnc(N3CCOC(C)C3)c12 (centres undefined)  0.1008%
52. CC(c1cccc(Cl)c1)N1CCN(S(C)(=O)=O)CC1 (centres undefined)  0.53%
53. CC(Cn1cccn1)NS(=O)(=O)Cc1ccc(F)cc1 (centres undefined)  0.5755%
54. CCOCCN1CCN(CC(=O)NC2(C#N)CCCC2)CC1C (centres undefined)  0.8038%
55. COCC1CC2(CCN(C(=O)c3ccc(OC)c(Cl)c3)CC2)CO1 (centres undefined)  1.634%
56. O=C(Cn1cccnc1=O)NCCc1ccc2c(c1)OCCO2  1.93%
57. O=C(NCc1cccnc1)N1CCn2c(Cn3cccn3)cnc2C1  2.46%
58. CCc1cc(NCC(N)=O)nc(N2CCCCC2)n1  3.256%
59. O=C(Cc1ccsc1)N1CCn2cc(Cn3cncn3)nc2C1  4.087%
60. COc1ccc(NC(C)=O)c(N2CCN(C(C)=O)CC2)n1  4.921%
61. CC(C)N(C)Cc1cn2c(n1)CN(Cc1ccsc1)CC2.O=C(O)C(F)(F)F.O=C(O)C(F)(F)F  6.195%
62. CNc1nc(CNC(=O)Nc2ccc(OC(C)C)cc2F)cs1  6.813%
63. CCCC1CCCN(C(=O)CNC(=O)c2ccoc2C)CC1 (centres undefined)  7.571%
64. COc1ccc2cc(C3CN(C(=O)N(C)C)CCO3)ccc2c1 (centres undefined)  8.393%
65. COCC(=O)N1CCN(C(=O)C2(c3ccc(C)c(OC)c3)CC2)CC1  8.797%
66. COc1ccc(C(C)=O)c(OCC(=O)NC(C)c2ccc(F)cc2)c1 (centres undefined)  9.317%
67. CCNC(=O)NC(C)(C)C(=O)NCCc1csc2ccccc12  9.687%
68. CCOCc1cncc2c1CCN(S(=O)(=O)c1cccc(C)c1)C2  11.95%
69. O=S(=O)(C1CC1)N1CCn2c(Cn3cncn3)cnc2C1  13.19%
70. CCc1ccc(OCC(O)CN2CCN(S(C)(=O)=O)CC2)cc1 (centres undefined)  13.83%
71. COc1ncccc1NC(=O)c1[nH]nc(C(C)C)c1Br  15.14%
72. Cc1n[nH]c(=O)c2c(NC(=O)CN3CCCC(C(F)(F)F)C3)oc(C)c12 (centres undefined)  17.73%
73. CNC(=O)NC(=O)COc1c(C(C)=O)ccc(Cl)c1Cl  18.02%
74. CC(C)c1cc(N2CCC[C@H](N)C2)n2nccc2n1  19.12%
75. CCc1cnc(NCc2nc(CSC)no2)nc1  19.97%
76. CC(C)(C)n1ncc2c(=O)n(CC(=O)NCCc3ccccc3)cnc21  21.71%
77. CC(C)N(C)C(=O)C1CSCN1S(=O)(=O)c1cccs1 (centres undefined)  24.99%
78. CC(=O)c1cc(Br)cc(F)c1OCC(=O)NC(C)C  60.24%
79. CCNC(=O)N1CC2=CC(C)(C)COc3ccc(OC)c(c32)C1  61.47%
80. O=C(Cn1cnc2cc3c(cc21)OCCCO3)NCCc1ccccc1  66.67%
81. COc1ccc2c3c1CN(C(=O)N(C)C)CC3=CC(C)(C)CO2  71.28%
82. COc1ccc2c3c1CN(C(C)=O)CC3=CC(C)(C)CO2  80.53%
83. O=S(=O)(C1CC1)N1CCc2c(CN3CCOCC3)cncc2C1  82.99%
84. N#Cc1cccc(C(=O)N2CCn3c(Cn4cncn4)cnc3C2)c1  83.01%
85. CCN(CC)Cc1cn2c(n1)CN(C(=O)Cc1ccsc1)CC2.O=C(O)C(F)(F)F  83.51%
86. COCC(=O)N1CC2=CC(C)(C)COc3ccc(OC)c(c32)C1  86.58%
87. O=C(Cn1cnc2cc3c(cc21)OCCCO3)NC1CCCC1  88.37%
88. Cc1cncc(C(=O)N2CCc3ncc(Cn4cccn4)n3CC2)c1  88.89%
89. Cc1ccc(C(=O)N2CCc3ncc(Cn4cccn4)n3CC2)o1  95.36%
90. CN(C)Cc1cn2c(n1)CN(C(=O)Cc1ccsc1)CC2.O=C(O)C(F)(F)F  96.46%
91. O=C(Cn1cnc2cc3c(cc21)OCCCO3)NC1CCCCC1  96.56%
92. Cc1ccnc(NC(=O)c2[nH]nc(C(C)C)c2Br)c1  97.23%
93. CC(=O)c1cc(Br)cc(F)c1OCC(=O)NC1CC1  100.7%
94. COc1ccc2c3c1CN(S(C)(=O)=O)CC3=CC(C)(C)CO2  106.6%
95. COCCOC(=O)N1CC2=CC(C)(C)COc3ccc(OC)c(c32)C1  110%
96. COC(=O)COc1c(F)cc(Br)cc1C(C)=O  110.5%
97. CC(C)c1n[nH]c(C(=O)NC(C)c2ccncc2)c1Br (centres undefined)  112.2%
98. CNC(=O)COc1c(F)cc(Br)cc1C(C)=O  112.4%
99. CC(C)c1n[nH]c(C(=O)Nc2ccccn2)c1Br  113.3%
100. CC(C)N(C)Cc1cn2c(n1)CN(C(=O)Cc1ccccc1)CC2.O=C(O)C(F)(F)F  114%
101. Cc1cccc(NC(=O)c2[nH]nc(C(C)C)c2Br)n1  122.8%
102. COC(=O)N1CC2=CC(C)(C)COc3ccc(OC)c(c32)C1  125.4%
103. CCOc1ccc(OCC(O)CN2CCN(S(C)(=O)=O)CC2)cc1 (centres undefined)  152.9%
104. CS(=O)(=O)N1CCN(CC(O)COc2ccc(Cl)cc2)CC1 (centres undefined)  153.2%
